{
  "source": "PubChem BioAssay AID1347142",
  "about": "(National Center for Advancing Translational Sciences (NCATS), 2019)",
  "note": "Records with an inconclusive call do not appear. A number with no mark means an inactive call. The source made the active and inactive calls. Calls follow the shape of the dose curve; as a rule, active = well fitted inhibition curve with a large enough effect; inconclusive = small, poorly fitted or top-dose-only effect; inactive = no such curve, though single readings can be large or run the other way. Also: nearly all actives have a fitted effect of over 80% in size. For activity change, negative = inhibition in this document: 0% is about no effect. Potency is read from the fitted curve at half-maximal effect.",
  "data": [
    {"target": "N-terminal Xaa-Pro-Lys N-methyltransferase 1 (Homo sapiens) (UniProt Q9BV86)", "sequence (Q9BV86 whole entry, looked up)": "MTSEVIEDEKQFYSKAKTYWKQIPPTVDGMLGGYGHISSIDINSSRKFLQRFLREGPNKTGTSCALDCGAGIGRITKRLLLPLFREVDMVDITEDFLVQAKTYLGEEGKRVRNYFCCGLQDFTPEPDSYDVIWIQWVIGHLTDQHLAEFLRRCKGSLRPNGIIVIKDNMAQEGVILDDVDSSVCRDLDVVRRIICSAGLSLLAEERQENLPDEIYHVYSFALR", "assay": "qHTS Assay for Inhibitors of N-terminal methyltransferase 1 (NTMT1): ThioGlo3 Assay Confirmatory Screen, Round 1.", "settings": "NTMT1 SAHH-coupled ThioGlo3 fluorescence, 30 min; series mostly up to 56.8 µM; activity change, negative = inhibition: at the top concentration", "source_text": "Assay Submitter (PI): Rong Huang Ph.D, Purdue University, West Lafayette, IN 47907 The N-terminal methytransferase 1 is the first methyltransferase that methylates protein alpha-N-amines and plays an important role in regulating cell mitosis, chromatin interactions and DNA repair. It is observed to be over-expressed in various cancer patient tissues like malignant melanoma and colorectal cancer tissues. Knockdown of NTMT1 in cancer cells causes cell mitotic defects and enhances sensitivity to DNA damaging chemotherapeutics. […] These critical cellular processes in which NTMT1 is implicated, coupled with emerging links to cellular dysfunction, strengthen the inference that NTMT1 is a compelling novel anticancer target. Progress have been made in understanding the molecular properties of NTMT1 and the biological consequences of protein alpha-N-terminal methylation, but there are no specific small molecule probes available for NTMT1 to fully characterize its MTase activity. To address this unmet need, a panel of assay is created and established to enable quantitative high-throughput screening (qHTS) for novel, potent, and selective small molecule NTMT1 inhibitors. Two orthogonal qHTS that use different reagents (ThioGlo vs. MTaseGlo) are developed for primary robotic screening against the NCATS chemical library of more than 400,000 small molecules. Identified inhibitors are reacquired, validated, and further characterized. […] Early Translation Branch (ETB) National Center for Advancing Translational Sciences (NCATS) National Institute of Health (NIH)\nMaterials: NTMT1 enzyme, substrate SPKRIA, control peptide RCC1-6 is provided by the Huang laboratory. ThioGlo3 Assay: In brief, 125nM NTMT1 enzyme was dispensed into a 1536-well assay plate with Aurora Discovery BioRAPTR Flying Reagent Dispenser (FRD, Beckton-Dickenson). Compounds (at various concentration) or 1uM RCC1-6 (SPKRIA) control were transferred to the assay plate using the Kalypsys 1536-pintool apparatus. After 1 min of room temperature incubation, 1uL of substrate (100uM SAM, 10uM SAHH, 15uM ThioGlo3) was added to the wells bringing the final assay volume to 4uL. Initial (background) fluorescence readout (EX: 340nm, EM: 450nm) was then detected using the PerkinElmer ViewLux microplate imager and a final fluorescence readout was taken after 30 min of room temperature incubation. The data was normalized to the background fluorescence.", "units": {"activity change, negative = inhibition": "%"}, "values": [
      {"smiles": "Nc1nc(Cl)nc2c1ncn2[C@@H]1O[C@H](CO)[C@H](O)[C@H]1O", "activity change, negative = inhibition": -11.3},
      {"smiles": "Cc1ccccc1CNc1ncnc2c1ncn2[C@@H]1O[C@H](CO)[C@@H](O)[C@H]1O", "Potency": "27.1 µM (active)"},
      {"smiles": "COc1cc2nc(N3CCN(C)CC3)nc(NCCCN(C)C)c2cc1OC", "Potency": "27.1 µM (active)"},
      {"smiles": "CNc1ncnc2c1ncn2[C@@H]1O[C@H](CO)C(O)[C@H]1O", "note": "(stereo not given in full)", "activity change, negative = inhibition": 7.24},
      {"smiles": "COc1cc2c(NC3CCN(CC4CCCCC4)CC3)nc(N3CCCN(C)CC3)nc2cc1OCCOCCN(C)C", "Potency": "24.1 µM (active)"},
      {"smiles": "CC(C)(COP(=O)(O)OP(=O)(O)OC[C@H]1O[C@@H](n2cnc3c(N)ncnc32)[C@H](O)[C@@H]1OP(=O)(O)O)[C@H](O)C(=O)NCCC(=O)NCCS", "activity change, negative = inhibition": 49.5},
      {"smiles": "COc1cc2nc(N3CCCN(C)CC3)nc(NC3CCN(Cc4ccccc4)CC3)c2cc1OC", "Potency": "27.1 µM (active)"},
      {"smiles": "OC[C@@H]1O[C@H](n2cnc3c(SCc4ccccc4)ncnc32)[C@H](O)[C@H]1O", "activity change, negative = inhibition": -1.57},
      {"smiles": "COc1cc2c(NC3CCN(C(C)C)CC3)nc(N3CCCN(CC4CCCCC4)CC3)nc2cc1OCCCN1CCCCC1", "Potency": "24.1 µM (active)"},
      {"smiles": "COc1cc2nc(N3CCCN(C)CC3)nc(NC3CCN(C)CC3)c2cc1OC", "Potency": "21.5 µM (active)"},
      {"smiles": "CO[C@@H]1[C@@H]2OP(=O)(O)OC[C@H]2O[C@H]1n1c(Sc2ccc(Cl)cc2)nc2c(N)ncnc21", "activity change, negative = inhibition": -11.6},
      {"smiles": "COc1cc2nc(N3CCOCC3)nc(NC3CCN(Cc4ccccc4)CC3)c2cc1OC", "Potency": "27.1 µM (active)"},
      {"smiles": "CC[C@H](C)n1cc(C)c2c(C(=O)NCc3c(C)cc(C)[nH]c3=O)cc(-c3ccc(N4CCNCC4)nc3)cc21", "Potency": "21.5 µM (active)"},
      {"smiles": "COc1cc2c(NC3CCN(C)CC3)nc(N3CCCN(C)CC3)nc2cc1OCCN(C)C", "Potency": "21.5 µM (active)"},
      {"smiles": "Nc1nc(Cl)nc2c1ncn2[C@H]1C[C@H](O)[C@@H](CO)O1", "Potency": "inactive"},
      {"smiles": "Nc1nc(Cl)nc2c1ncn2[C@@H]1O[C@H](COP(=O)(O)OP(=O)(O)OP(=O)(O)O)[C@@H](O)[C@H]1O", "activity change, negative = inhibition": -20.5},
      {"smiles": "COc1cc2nc(N3CC[C@H](N(C)C)C3)nc(NC3CC3)c2cc1OC", "activity change, negative = inhibition": 15.8},
      {"smiles": "Nc1ncnc2c1nc(N1CCCCC1)n2[C@@H]1O[C@@H]2COP(=O)(O)O[C@H]2[C@H]1O", "activity change, negative = inhibition": -18.6},
      {"smiles": "COc1cc2c(NC3CCN(C4CCCCC4)CC3)nc(N3CCCCC3)nc2cc1OCCCN1CCCCC1", "Potency": "24.1 µM (active)"},
      {"smiles": "NCCNC(=O)Cc1ccc(NC(=O)Cc2ccc(Nc3ncnc4c3ncn4[C@@H]3O[C@H](CO)[C@@H](O)[C@H]3O)cc2)cc1", "activity change, negative = inhibition": -1.16},
      {"smiles": "OC[C@@H]1O[C@@H](n2cnc3c(NC4CCCC4)ncnc32)[C@H](O)[C@H]1O", "activity change, negative = inhibition": 10.8},
      {"smiles": "CSCC1OC(n2cnc3c(N)ncnc32)C(O)C1O", "note": "(stereo not given)", "activity change, negative = inhibition": 4.86},
      {"smiles": "NC[C@H]1O[C@@H](n2cnc3c(N)ncnc32)[C@H](O)[C@@H]1O", "activity change, negative = inhibition": 0.444},
      {"smiles": "COc1cc2nc(N3CCN(C)CC3)nc(N3CCOCC3)c2cc1OC", "Potency": "21.5 µM (active)"},
      {"smiles": "OC[C@H]1O[C@@H](n2cnc3c(N[C@H]4C[C@H]5CC[C@@H]4C5)ncnc32)[C@H](O)[C@@H]1O", "activity change, negative = inhibition": -20.2},
      {"smiles": "Nc1ncnc2c1ncn2[C@@H]1O[C@H](CO)[C@@H](O)[C@@H]1O", "activity change, negative = inhibition": -9.54},
      {"smiles": "COc1cc2c(NC3CCN(CC4CCCCC4)CC3)nc(N3CCCCC3)nc2cc1OCCOCCN(C)C", "Potency": "24.1 µM (active)"},
      {"smiles": "CNc1ncnc2c1ncn2[C@@H]1O[C@H](COP(=O)(O)O)[C@@H](O)[C@H]1O", "activity change, negative = inhibition": -11.9},
      {"smiles": "COc1cc2nc(N3CCN(C)CC3)nc(NC3CCN(Cc4ccccc4)CC3)c2cc1OC", "Potency": "24.1 µM (active)"},
      {"smiles": "COc1cc2c(NC3CCN(C)CC3)nc(N3CCCCC3)nc2cc1OCCOCCN1CCCC1", "Potency": "27.1 µM (active)"},
      {"smiles": "COc1cc2nc(N3CCCN(C)CC3)nc(NC3CCCCC3)c2cc1OC", "Potency": "27.1 µM (active)"},
      {"smiles": "CCNc1nc(N2CCCN(C)CC2)nc2cc(OC)c(OC)cc12", "Potency": "34.1 µM (active)"},
      {"smiles": "COc1cc2c(NC3CCN(C(C)C)CC3)nc(N3CCCCCC3)nc2cc1OCCCN1CCCC1", "Potency": "21.5 µM (active)"},
      {"smiles": "COc1cc2c(NC3CCN(CC4CCCCC4)CC3)nc(N3CCCN(C)CC3)nc2cc1OCCCN1CCCCC1", "Potency": "21.5 µM (active)"},
      {"smiles": "COc1cc2nc(NC3CCN(Cc4ccccc4)CC3)nc(N3CCCN(C)CC3)c2cc1OC", "Potency": "24.1 µM (active)"},
      {"smiles": "COc1cc2c(NC3CCN(C(C)C)CC3)nc(N3CCCN(C)CC3)nc2cc1OCCOCCN(C)C", "Potency": "24.1 µM (active)"},
      {"smiles": "Nc1ncnc2c1ncn2[C@@H]1O[C@H](C(=O)NC2CC2)[C@@H](O)[C@H]1O", "activity change, negative = inhibition": 2.31},
      {"smiles": "COc1cc2c(NC3CCN(CC4CCCCC4)CC3)nc(N3CCCCC3)nc2cc1OCCCN1CCCCC1", "Potency": "17.1 µM (active)"},
      {"smiles": "CC(C)N(CCCNC(=O)Nc1ccc(C(C)(C)C)cc1)C[C@H]1O[C@@H](n2cc(Br)c3c(N)ncnc32)[C@H](O)[C@@H]1O", "activity change, negative = inhibition": -1.9},
      {"smiles": "COc1cc2c(NC3CCN(C)CC3)nc(N3CCCN(C)CC3)nc2cc1OCCCCCN(C)C", "Potency": "24.1 µM (active)"}
    ]}
  ]
}
